Assay results: PubChem BioAssay
Activity calls are given as the source filed them. The rule behind the calls is not given here.

These molecules were tested against Pantothenate synthetase (Mycobacterium tuberculosis (strain ATCC 25618 / H37Rv)) (UniProt P9WIL5) (assay: Coupled enzyme confirmation of inhibitors against recombinant Mtb PanC (AID 375;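 note: 0% = full reaction with vehicle and 100% = no enzyme background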)). Settings: coupled enzyme assay; at 10 µM, hits give high values.
Chain of Pantothenate synthetase (Mycobacterium tuberculosis (strain ATCC 25618 / H37Rv)) (P9WIL5 whole entry, looked up): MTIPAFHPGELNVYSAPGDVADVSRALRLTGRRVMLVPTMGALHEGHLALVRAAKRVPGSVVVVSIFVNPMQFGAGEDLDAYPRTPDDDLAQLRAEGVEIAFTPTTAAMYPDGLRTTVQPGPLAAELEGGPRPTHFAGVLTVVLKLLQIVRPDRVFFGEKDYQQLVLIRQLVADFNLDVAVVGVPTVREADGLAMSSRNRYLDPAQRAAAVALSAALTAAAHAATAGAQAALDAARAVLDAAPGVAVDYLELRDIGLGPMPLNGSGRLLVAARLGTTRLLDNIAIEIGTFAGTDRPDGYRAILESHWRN

SMILES	inhibition
COC(=O)c1ccnc(/C=N/O)c1	6% (inactive)
CCOC(=O)c1cc2n(n1)C(C(F)(F)C(F)(F)F)CC(C)N2 (stereo not drawn)	1% (inactive)
O=C(COc1ccc(Cl)cc1)NCc1nnc(SCC(=O)Nc2ccc3c(c2)OCCO3)o1	3% (inactive)
c1ccc(OCCOc2ncnc3sccc23)cc1	0% (inactive)
CN1CC=C2C(C#N)=C(N)C(C#N)(C#N)C(Cc3ccccc3)C2C1 (stereo not drawn)	0% (inactive)
CCc1cccc2c(=O)c(C(=O)NCCN3CCOCC3)c[nH]c12	10% (inactive)
CCCCNc1cc(C(=O)O)cc(S(N)(=O)=O)c1Oc1ccccc1	3% (inactive)
CN(C)C(CNC(=O)Nc1cccc(Cl)c1)c1cccnc1 (stereo not drawn)	0% (inactive)
